# Assay results as given in paper PMC7862700, “An all-to-all approach to the identification of sequence-specific readers for epigenetic DNA modifications on cytosine”.
# Columns and labels:
# Assay in all cases: DAPPL (digital affinity profiling via proximity ligation, sequencing); 10 mM Tris-HCl pH 7.5, 50 mM NaCl, 1 mM DTT, 4% glycerol, room temperature, 30 min; GST-TFs on glutathione beads, 16-mer random dsDNA library, 0.1% formaldehyde crosslink after washing; high values mean tight binding
# Details in all cases: protein: recombinant; tags: N-terminal GST; dsDNA, one strand shown
# ERF = biological target: T1, ERF (Homo sapiens, UniProt P50548 1-548)
# T1 sequence: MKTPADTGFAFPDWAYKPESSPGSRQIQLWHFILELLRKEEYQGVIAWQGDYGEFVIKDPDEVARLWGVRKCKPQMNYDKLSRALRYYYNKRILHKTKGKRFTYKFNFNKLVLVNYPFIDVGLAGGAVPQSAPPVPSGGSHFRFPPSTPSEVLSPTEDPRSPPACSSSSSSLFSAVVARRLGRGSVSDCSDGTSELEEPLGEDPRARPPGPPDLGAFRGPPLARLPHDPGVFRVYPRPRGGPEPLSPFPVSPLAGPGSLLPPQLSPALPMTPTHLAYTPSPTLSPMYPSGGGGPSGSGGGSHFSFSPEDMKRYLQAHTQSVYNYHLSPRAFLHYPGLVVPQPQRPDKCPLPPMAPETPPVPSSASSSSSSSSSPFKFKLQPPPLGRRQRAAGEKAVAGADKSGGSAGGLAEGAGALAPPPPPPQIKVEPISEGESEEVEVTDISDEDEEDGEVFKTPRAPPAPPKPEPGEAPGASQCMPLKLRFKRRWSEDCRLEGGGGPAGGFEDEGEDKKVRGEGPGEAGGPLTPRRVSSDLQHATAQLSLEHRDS
# How it was run: (§1)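 Human transcription factors carrying a GST fusion were produced in yeast, bound to glutathione beads, tagged with DNA barcodes and pooled together with a tag-only sample. Each pool was held with 200 nmole of a random double-stranded 16-mer DNA library in Tris/NaCl/DTT/glycerol buffer for 30 min at room temperature, then washed, crosslinked in 0.1% formaldehyde, proximity-ligated with BsaI/T4 ligase (1 h, 37 °C), PCR-amplified and sequenced on an Illumina NextSeq500. Binding signal is the read frequency of each hexamer for a given factor divided by its frequency in the tag-only sample.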
# ETV3L = biological target: T2, ETV3L (Homo sapiens, UniProt Q6ZN32 1-361)
# T2 sequence: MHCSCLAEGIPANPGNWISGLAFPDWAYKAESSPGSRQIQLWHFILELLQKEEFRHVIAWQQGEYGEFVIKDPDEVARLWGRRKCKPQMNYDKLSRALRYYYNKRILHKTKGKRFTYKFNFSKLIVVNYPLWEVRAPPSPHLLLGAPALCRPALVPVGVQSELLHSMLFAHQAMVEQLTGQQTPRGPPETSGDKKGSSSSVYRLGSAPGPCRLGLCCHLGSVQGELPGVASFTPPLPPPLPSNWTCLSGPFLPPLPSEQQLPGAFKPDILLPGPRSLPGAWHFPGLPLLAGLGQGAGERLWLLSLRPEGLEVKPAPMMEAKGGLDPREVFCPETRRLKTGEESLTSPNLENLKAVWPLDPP
# How it was run: as §1
# ETS2 = biological target: T3, ETS2 (Homo sapiens, UniProt P15036 1-469)
# T3 sequence: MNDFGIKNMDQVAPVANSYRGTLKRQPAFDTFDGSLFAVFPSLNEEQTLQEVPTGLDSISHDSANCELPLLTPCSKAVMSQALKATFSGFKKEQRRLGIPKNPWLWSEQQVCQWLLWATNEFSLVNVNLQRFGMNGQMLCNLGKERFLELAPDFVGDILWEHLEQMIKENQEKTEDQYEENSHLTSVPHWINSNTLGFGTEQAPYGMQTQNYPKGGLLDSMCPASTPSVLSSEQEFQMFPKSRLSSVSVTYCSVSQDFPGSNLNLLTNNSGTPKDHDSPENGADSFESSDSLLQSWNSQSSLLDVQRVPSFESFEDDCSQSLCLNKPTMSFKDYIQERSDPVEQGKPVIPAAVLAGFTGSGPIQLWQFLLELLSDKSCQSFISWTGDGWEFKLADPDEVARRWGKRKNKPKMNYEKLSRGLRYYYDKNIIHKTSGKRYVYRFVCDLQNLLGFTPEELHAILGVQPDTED
# How it was run: as §1
# SPDEF = biological target: T4, SPDEF (Homo sapiens, UniProt O95238 1-335)
# T4 sequence: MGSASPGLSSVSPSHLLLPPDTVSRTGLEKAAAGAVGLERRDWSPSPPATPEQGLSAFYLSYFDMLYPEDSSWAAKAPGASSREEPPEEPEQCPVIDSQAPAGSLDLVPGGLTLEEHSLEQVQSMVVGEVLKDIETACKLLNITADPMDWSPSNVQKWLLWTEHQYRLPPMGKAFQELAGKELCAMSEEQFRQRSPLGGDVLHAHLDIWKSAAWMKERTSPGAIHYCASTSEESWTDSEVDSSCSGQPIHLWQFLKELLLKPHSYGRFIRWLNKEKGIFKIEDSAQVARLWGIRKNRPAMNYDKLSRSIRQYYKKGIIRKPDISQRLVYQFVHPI
# How it was run: as §1
# ETV7 = biological target: T5, ETV7 (Homo sapiens, UniProt Q9Y603 1-341)
# T5 sequence: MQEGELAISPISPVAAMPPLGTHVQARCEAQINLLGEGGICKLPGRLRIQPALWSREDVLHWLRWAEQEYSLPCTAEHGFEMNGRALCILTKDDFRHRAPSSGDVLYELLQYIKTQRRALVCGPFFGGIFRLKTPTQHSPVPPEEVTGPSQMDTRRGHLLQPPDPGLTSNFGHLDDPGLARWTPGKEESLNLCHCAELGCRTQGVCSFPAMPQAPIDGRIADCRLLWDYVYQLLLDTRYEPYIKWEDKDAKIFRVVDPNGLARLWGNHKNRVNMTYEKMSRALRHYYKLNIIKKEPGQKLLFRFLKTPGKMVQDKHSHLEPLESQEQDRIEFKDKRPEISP
# How it was run: as §1
# ELF5 = biological target: T6, ELF5 (Homo sapiens, UniProt Q9UKW6-2 1-255)
# T6 sequence: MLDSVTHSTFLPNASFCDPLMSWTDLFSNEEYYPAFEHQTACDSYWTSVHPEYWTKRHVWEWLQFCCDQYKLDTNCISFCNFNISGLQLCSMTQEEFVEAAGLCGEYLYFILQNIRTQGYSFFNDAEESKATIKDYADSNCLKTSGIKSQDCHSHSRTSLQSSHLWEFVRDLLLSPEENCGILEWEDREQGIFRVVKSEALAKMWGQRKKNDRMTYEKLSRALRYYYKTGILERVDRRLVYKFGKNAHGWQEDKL
# How it was run: as §1
# ETV3 = biological target: T7, ETV3 (Homo sapiens, UniProt P41162-2 1-143)
# T7 sequence: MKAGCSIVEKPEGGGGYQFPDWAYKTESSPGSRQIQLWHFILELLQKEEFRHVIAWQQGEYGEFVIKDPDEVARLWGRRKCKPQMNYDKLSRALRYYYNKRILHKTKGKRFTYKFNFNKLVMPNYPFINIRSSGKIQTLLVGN
# How it was run: as §1
# ETV6 = ETV6 (Homo sapiens, UniProt P41212 1-452)
# How it was run: as §1
# ETV6, sequence (P41212 whole entry): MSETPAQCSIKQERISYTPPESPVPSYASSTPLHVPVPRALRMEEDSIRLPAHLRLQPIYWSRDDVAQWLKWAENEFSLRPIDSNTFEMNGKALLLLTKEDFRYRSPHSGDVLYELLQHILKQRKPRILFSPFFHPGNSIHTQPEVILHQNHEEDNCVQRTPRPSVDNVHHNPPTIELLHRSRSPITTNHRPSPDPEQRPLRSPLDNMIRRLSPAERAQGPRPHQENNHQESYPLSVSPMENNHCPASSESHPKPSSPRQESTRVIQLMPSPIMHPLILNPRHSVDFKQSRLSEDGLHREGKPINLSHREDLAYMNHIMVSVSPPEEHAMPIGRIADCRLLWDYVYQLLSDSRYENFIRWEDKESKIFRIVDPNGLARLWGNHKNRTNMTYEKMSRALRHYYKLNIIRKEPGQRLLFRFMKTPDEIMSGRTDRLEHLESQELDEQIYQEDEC
Sequence,binding signal (ERF),binding signal (ETV3L),binding signal (ETS2),binding signal (SPDEF),binding signal (ETV7),binding signal (ELF5),binding signal (ETV3),binding signal (ETV6)
TCCCCG,"1.21 fold enrichment (6-mer frequency, TF over GST control)","1.17 fold enrichment (6-mer frequency, TF over GST control)","1.11 fold enrichment (6-mer frequency, TF over GST control)","1.14 fold enrichment (6-mer frequency, TF over GST control)","1.15 fold enrichment (6-mer frequency, TF over GST control)","1.24 fold enrichment (6-mer frequency, TF over GST control)","1.27 fold enrichment (6-mer frequency, TF over GST control)","1.13 fold enrichment (6-mer frequency, TF over GST control)"
ACGGCT,"1.16 fold enrichment (6-mer frequency, TF over GST control)","1.23 fold enrichment (6-mer frequency, TF over GST control)","1.19 fold enrichment (6-mer frequency, TF over GST control)","1.18 fold enrichment (6-mer frequency, TF over GST control)","1.03 fold enrichment (6-mer frequency, TF over GST control)","1.07 fold enrichment (6-mer frequency, TF over GST control)","1.11 fold enrichment (6-mer frequency, TF over GST control)","1.16 fold enrichment (6-mer frequency, TF over GST control)"
GCACAA,"1.16 fold enrichment (6-mer frequency, TF over GST control)","1.08 fold enrichment (6-mer frequency, TF over GST control)","1.12 fold enrichment (6-mer frequency, TF over GST control)","1.05 fold enrichment (6-mer frequency, TF over GST control)","1.09 fold enrichment (6-mer frequency, TF over GST control)","1.1 fold enrichment (6-mer frequency, TF over GST control)","1.14 fold enrichment (6-mer frequency, TF over GST control)","1.11 fold enrichment (6-mer frequency, TF over GST control)"
CTTACT,"1.32 fold enrichment (6-mer frequency, TF over GST control)","1.22 fold enrichment (6-mer frequency, TF over GST control)","1.26 fold enrichment (6-mer frequency, TF over GST control)","1.21 fold enrichment (6-mer frequency, TF over GST control)","1.18 fold enrichment (6-mer frequency, TF over GST control)","1.3 fold enrichment (6-mer frequency, TF over GST control)","1.27 fold enrichment (6-mer frequency, TF over GST control)","1.3 fold enrichment (6-mer frequency, TF over GST control)"
AAGAAC,"1.08 fold enrichment (6-mer frequency, TF over GST control)","1.13 fold enrichment (6-mer frequency, TF over GST control)","1.18 fold enrichment (6-mer frequency, TF over GST control)","1.23 fold enrichment (6-mer frequency, TF over GST control)","1.25 fold enrichment (6-mer frequency, TF over GST control)","1.21 fold enrichment (6-mer frequency, TF over GST control)","1.11 fold enrichment (6-mer frequency, TF over GST control)","1.27 fold enrichment (6-mer frequency, TF over GST control)"
CAACAC,"1.16 fold enrichment (6-mer frequency, TF over GST control)","1.13 fold enrichment (6-mer frequency, TF over GST control)","1.13 fold enrichment (6-mer frequency, TF over GST control)","1.13 fold enrichment (6-mer frequency, TF over GST control)","1.13 fold enrichment (6-mer frequency, TF over GST control)","1.1 fold enrichment (6-mer frequency, TF over GST control)","1.15 fold enrichment (6-mer frequency, TF over GST control)","1.11 fold enrichment (6-mer frequency, TF over GST control)"
CACTAT,"1.2 fold enrichment (6-mer frequency, TF over GST control)","1.18 fold enrichment (6-mer frequency, TF over GST control)","1.25 fold enrichment (6-mer frequency, TF over GST control)","1.18 fold enrichment (6-mer frequency, TF over GST control)","1.29 fold enrichment (6-mer frequency, TF over GST control)","1.15 fold enrichment (6-mer frequency, TF over GST control)","1.2 fold enrichment (6-mer frequency, TF over GST control)","1.14 fold enrichment (6-mer frequency, TF over GST control)"
GACCTA,"1.09 fold enrichment (6-mer frequency, TF over GST control)","1.31 fold enrichment (6-mer frequency, TF over GST control)","1.19 fold enrichment (6-mer frequency, TF over GST control)","1.13 fold enrichment (6-mer frequency, TF over GST control)","1.2 fold enrichment (6-mer frequency, TF over GST control)","1.15 fold enrichment (6-mer frequency, TF over GST control)","1.07 fold enrichment (6-mer frequency, TF over GST control)","1.22 fold enrichment (6-mer frequency, TF over GST control)"
TCGTTC,"1.36 fold enrichment (6-mer frequency, TF over GST control)","1.25 fold enrichment (6-mer frequency, TF over GST control)","1.2 fold enrichment (6-mer frequency, TF over GST control)","1.3 fold enrichment (6-mer frequency, TF over GST control)","1.15 fold enrichment (6-mer frequency, TF over GST control)","1.27 fold enrichment (6-mer frequency, TF over GST control)","1.26 fold enrichment (6-mer frequency, TF over GST control)","1.29 fold enrichment (6-mer frequency, TF over GST control)"
ACATCG,"1.11 fold enrichment (6-mer frequency, TF over GST control)","1.18 fold enrichment (6-mer frequency, TF over GST control)","1.02 fold enrichment (6-mer frequency, TF over GST control)","1.08 fold enrichment (6-mer frequency, TF over GST control)","1.07 fold enrichment (6-mer frequency, TF over GST control)","1.01 fold enrichment (6-mer frequency, TF over GST control)","1.08 fold enrichment (6-mer frequency, TF over GST control)","1.04 fold enrichment (6-mer frequency, TF over GST control)"
CCGACT,"1.5 fold enrichment (6-mer frequency, TF over GST control)","1.6 fold enrichment (6-mer frequency, TF over GST control)","1.54 fold enrichment (6-mer frequency, TF over GST control)","1.45 fold enrichment (6-mer frequency, TF over GST control)","1.32 fold enrichment (6-mer frequency, TF over GST control)","1.41 fold enrichment (6-mer frequency, TF over GST control)","1.34 fold enrichment (6-mer frequency, TF over GST control)","1.51 fold enrichment (6-mer frequency, TF over GST control)"
TGTCAC,"1.13 fold enrichment (6-mer frequency, TF over GST control)","1.21 fold enrichment (6-mer frequency, TF over GST control)","1.26 fold enrichment (6-mer frequency, TF over GST control)","1.09 fold enrichment (6-mer frequency, TF over GST control)","1.29 fold enrichment (6-mer frequency, TF over GST control)","1.11 fold enrichment (6-mer frequency, TF over GST control)","1.08 fold enrichment (6-mer frequency, TF over GST control)","1.1 fold enrichment (6-mer frequency, TF over GST control)"
